# Luciferase inh – Photinus pyralis luciferase inhibition | P08659 | purified P. pyralis luciferase, luminescence, biochemical | Potency, µM (doses to about 115 µM), usual class: inhibitors | actives 2.5% (n = 76,000); also: nearly all actives have a fitted effect of over 65% in size
#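 Luminescence read by CCD imager after adding enzyme (10nM final) to wells holding compound, titrated in qHTS. Substrates 10uM each D-luciferin and ATP; buffer 50mM Tris acetate pH 7.5, 10mM Mg acetate, Tween-20, BSA.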
# 3T3 cytotox – kills NIH 3T3 cells; NIH 3T3 viability, CellTiter-Glo ATP luminescence, 48-72 h; Potency, µM (titrated, usually from 96.7 µM), most hits filed as inhibitors; actives 4.3% (n = 94,000); also: nearly all actives have a fitted effect of over 55% in size
#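 Luminescent ATP readout (CellTiter-Glo, 10 min RT) after 48 or 72 hr compound exposure of NIH 3T3 cells seeded at 400 cells/well in 1536-well format; quantitative HTS.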
# HEK293 tox – kills HEK 293 cells. Potency, µM (doses to about 115 µM), most hits filed as inhibitors. HEK 293 viability, ATP luminescence (CellTiter-Glo), 48-72 h. actives 6.6% (n = 94,000); also: nearly all actives have a fitted effect of over 60% in size
#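 HEK 293 cells at 250 cells/well were exposed to compounds by pintool transfer for 48 or 72 hr at 37 degree Celsius, 5% CO2. Viability was read as ATP-coupled luminescence with CellTiter-Glo after 10 min at room temperature.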
# hNpr1 antagonist – human Npr1 receptor antagonism; HEK293 hNpr1 GloSensor cGMP, ANP-stimulated luminescence; actives 1.6% (n = 76,000); Potency, µM (highest dose often 46.3 µM), usual class: inhibitors; P16066; AID 1347048; calls by dose curve; also: nearly all actives have a fitted effect of over 60% in size
# Target sequence (P16066 whole entry, looked up): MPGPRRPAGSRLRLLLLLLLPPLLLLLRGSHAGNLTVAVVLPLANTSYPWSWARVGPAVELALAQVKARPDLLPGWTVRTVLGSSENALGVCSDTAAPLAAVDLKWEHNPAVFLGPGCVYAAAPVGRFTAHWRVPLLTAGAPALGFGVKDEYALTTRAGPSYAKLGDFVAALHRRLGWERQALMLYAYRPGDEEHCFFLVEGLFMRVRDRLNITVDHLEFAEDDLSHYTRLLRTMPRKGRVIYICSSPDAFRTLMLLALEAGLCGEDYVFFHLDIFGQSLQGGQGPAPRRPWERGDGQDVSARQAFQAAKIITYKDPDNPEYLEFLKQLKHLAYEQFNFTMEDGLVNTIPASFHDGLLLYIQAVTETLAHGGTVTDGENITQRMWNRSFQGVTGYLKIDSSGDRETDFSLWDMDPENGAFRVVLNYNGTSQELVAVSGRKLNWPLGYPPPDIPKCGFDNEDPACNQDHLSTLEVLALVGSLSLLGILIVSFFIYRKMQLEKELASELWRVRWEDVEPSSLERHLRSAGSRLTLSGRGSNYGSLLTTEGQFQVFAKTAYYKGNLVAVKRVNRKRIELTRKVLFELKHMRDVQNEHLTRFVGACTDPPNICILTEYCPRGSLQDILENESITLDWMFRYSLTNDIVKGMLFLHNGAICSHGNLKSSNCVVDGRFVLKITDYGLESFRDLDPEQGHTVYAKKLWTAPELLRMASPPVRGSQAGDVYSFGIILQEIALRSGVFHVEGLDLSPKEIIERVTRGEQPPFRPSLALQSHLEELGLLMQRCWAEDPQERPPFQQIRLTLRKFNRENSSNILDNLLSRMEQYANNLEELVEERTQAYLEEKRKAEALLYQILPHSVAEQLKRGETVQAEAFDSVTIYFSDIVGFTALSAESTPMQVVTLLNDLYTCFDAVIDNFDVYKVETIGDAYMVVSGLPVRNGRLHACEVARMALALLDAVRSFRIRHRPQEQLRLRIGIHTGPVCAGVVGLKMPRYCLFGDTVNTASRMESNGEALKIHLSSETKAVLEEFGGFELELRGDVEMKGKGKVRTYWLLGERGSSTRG
#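 HEK293 cells stably expressing human Npr1 and cGMP GloSensor pGS-40F, loaded 2 h with 2% GloSensor reagent, given compound 30 min at room temperature. Luminescence read before and 20 min after 0.1 nM hNppA.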
# Hits are given with their value; . = inactive; ? = inconclusive; / = no result shown. Hits are enriched below; roughly 11% of the tested compounds scored in any of these assays. Unless noted, calls follow the shape of the dose curve; as a rule, active = well fitted curve in the direction sought with a large enough effect; inconclusive = small, poorly fitted or top-dose-only effect, or another doubt; inactive = no such curve, though single readings can be large; an effect the other way counts as inactive or inconclusive.
SMILES,Luciferase inh,3T3 cytotox,HEK293 tox,hNpr1 antagonist
Fc1ccc(-c2ccc3ncc(Nc4ccc(Cl)cn4)n3n2)cc1,.,100µM,100µM,.
Cc1ccc(Nc2ccnc(N3CCC(C(=O)N4CCN(c5ncccn5)CC4)CC3)n2)cc1,/,35µM,18µM,/
O=C(OCc1ccccc1)N1CCOCC12CCN(Cc1cccnc1)CC2,.,?,?,.
O=C(NC1CCN(c2ccc3nnc(-c4ccccc4)n3n2)CC1)c1cccc(Cl)c1,/,?,.,/
CCN1c2cc(C(=O)Nc3ccc(OC)c(F)c3)ccc2C(=O)N2CCCCCC21 (stereo not given),.,?,?,.
CCOC(=O)C1CCN(C(=O)c2ccc3oc(-c4ccnc(Cl)c4)nc3c2)CC1,/,.,.,/
O=C(C1CN(c2ccccc2)C(=O)N1)N1CCN(Cc2ccccc2)CC1 (stereo not given),.,?,45µM,.
Clc1ccc(-c2cnc([C@@H]3COCCN3Cc3ccccc3)[nH]2)cc1,.,?,89.1µM,?
COc1ccc(-c2ccccc2NC(=O)C2CCCN(Cc3ccc(F)c(F)c3)C2)cc1 (stereo not given),.,.,.,.
COCCCNc1ccc2nnc(-c3ccc(C)cn3)n2n1,.,89µM,.,.
O=C([C@@H]1CCCN1c1nccc(Nc2ccccc2Cl)n1)N1CCN(Cc2ccccc2)CC1,/,45µM,?,/
O=C(Nc1cccnc1)c1nc2c(o1)CCN(CCCc1ccccc1)CC2,.,?,?,.
Cc1ccc2nc([C@H]3CCN(Cc4ccc(S(C)(=O)=O)cc4)C3)[nH]c2c1,.,.,79µM,.
O=C(Cc1ccc(Cl)cc1)N1CCN(C(=O)c2nc3cccnc3n(C3CC3)c2=O)CC1,/,.,.,/
C[C@@H](NC(=O)Nc1cccnc1)c1onc(-c2ccc(Cl)cc2)c1C(=O)O,.,.,.,.
COc1ccc(-c2ccc3ncn(C4CC4)c(=O)c3n2)cc1OC,63µM,40µM,?,.
CCn1cc(-c2ccc(Cl)cc2)cc1C(=O)N1CCCN(C)CC1,.,18µM,25µM,.
NC(=O)CC1=C2CCCCC2N(Cc2ccccc2)C1=O (stereo not given),.,.,.,.
O=C(Cc1ccc(F)cc1)N1CCC(C(=O)N2CCC(c3nc4ncccc4[nH]3)CC2)CC1,/,.,.,/
O=C(NC1CCCN(c2cc(-c3ccccc3)[nH]n2)C1)c1cccc(F)c1 (stereo not given),?,?,25µM,.
COc1ccc(-c2noc([C@@H]3CCCN3C(=O)Cc3cccc(C)c3)n2)cc1,.,?,?,.
Cc1noc(C)c1-c1cc2cc(CN(C)C)oc2c(NCCc2ccccc2)n1,.,45µM,56µM,.
COc1cc(F)ccc1-c1cc2c(nc1-c1ccccc1)nc(C(=O)NCCN(C)C)n2C,.,20µM,31.6µM,.
O=C(Nc1ccc(Cl)cc1)N1CCN(c2nccc(Nc3ccccc3F)n2)CC1,/,?,28µM,/
COc1ccccc1NC(=O)Cn1c(-c2cccc(Cl)c2)nc(C)c(CCO)c1=O,.,.,?,.
SMILES,Luciferase inh,3T3 cytotox,HEK293 tox,hNpr1 antagonist
O=C(c1ccccc1)N1CCc2nc(C3CC3)nc(-c3ccc(Cl)cc3)c2C1,/,.,?,/
CC(C)(C)c1cc(C(=O)N2CCOCC2)nn2cccc12,/,.,.,/
Cc1cc(-c2cc3c(cn2)CN(Cc2c[nH]c4ccccc24)CCN3)ccn1,?,?,112µM,.
COc1cccc(CN2CC[C@H](c3nc4cc(Cl)ccc4o3)C2)c1,?,89.1µM,?,.
O=C(NCc1cccc(C(F)(F)F)c1)c1cn2cc(-c3cccc(C(F)(F)F)c3)sc2n1,/,.,.,/
Cc1cc(C)cc(-c2ccc(CN3CCCC(NC(=O)NC(C)C)C3)cc2)c1 (stereo not given),/,.,.,/
COc1ccccc1Nc1ccnc(N2CCN(C(C)=O)CC2)n1,/,.,.,/
CCN1CCCC1CNC(=O)CCC1CCN(Cc2cn(CC)c3ccccc23)CC1 (stereo not given),.,?,?,.
Cc1noc2c(NC3CCN(C)CC3)cc(-c3cccs3)nc12,.,?,79.4µM,.
C[C@H]1CCCN1C(=O)c1nnc(COc2ccccc2)n1-c1ccccc1,.,89µM,?,.
CCC1Oc2ccc(NS(=O)(=O)c3ccccc3)cc2CN(Cc2ccc(F)cc2)C1=O (stereo not given),.,?,35µM,.

# Compound activity (PubChem BioAssay)
